Drawing on ChEMBL document CHEMBL2218924, “A broad activity screen in support of a chemogenomic map for kinase signalling research and drug discovery” (Biochem J, 2013), this text covers residual activity for one compound.

Experiment [1] deals with T1, Ephrin type-A receptor 3 (Homo sapiens) (UniProt P29320).
T1 sequence (whole entry): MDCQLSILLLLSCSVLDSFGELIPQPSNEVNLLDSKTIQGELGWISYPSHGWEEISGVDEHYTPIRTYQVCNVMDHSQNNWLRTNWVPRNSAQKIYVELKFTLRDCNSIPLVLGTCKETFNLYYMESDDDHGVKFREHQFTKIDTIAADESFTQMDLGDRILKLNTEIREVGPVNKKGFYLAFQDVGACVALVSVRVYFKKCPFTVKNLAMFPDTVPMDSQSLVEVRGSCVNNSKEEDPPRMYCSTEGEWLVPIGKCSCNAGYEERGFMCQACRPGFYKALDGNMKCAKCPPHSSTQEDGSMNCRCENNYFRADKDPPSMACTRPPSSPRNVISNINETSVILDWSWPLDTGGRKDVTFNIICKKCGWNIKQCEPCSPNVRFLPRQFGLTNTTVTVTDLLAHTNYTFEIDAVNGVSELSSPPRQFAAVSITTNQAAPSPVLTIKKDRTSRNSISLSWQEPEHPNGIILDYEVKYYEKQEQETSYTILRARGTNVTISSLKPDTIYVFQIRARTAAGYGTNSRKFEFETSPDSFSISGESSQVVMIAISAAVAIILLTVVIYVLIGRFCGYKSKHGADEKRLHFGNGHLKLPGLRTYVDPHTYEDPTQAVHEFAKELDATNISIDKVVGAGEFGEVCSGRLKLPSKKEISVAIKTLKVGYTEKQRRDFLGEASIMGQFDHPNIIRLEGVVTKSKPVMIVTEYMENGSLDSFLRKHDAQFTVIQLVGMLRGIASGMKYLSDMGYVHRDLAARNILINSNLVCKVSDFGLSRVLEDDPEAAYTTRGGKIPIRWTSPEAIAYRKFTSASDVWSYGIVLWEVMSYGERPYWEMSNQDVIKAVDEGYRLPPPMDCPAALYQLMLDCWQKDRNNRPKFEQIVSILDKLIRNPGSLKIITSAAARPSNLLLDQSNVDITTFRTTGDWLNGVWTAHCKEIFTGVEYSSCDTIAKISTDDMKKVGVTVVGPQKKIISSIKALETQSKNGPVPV
The following applies: at 10 µM.

Experiment [2] has as its target Ephrin type-A receptor 4 (Homo sapiens) (UniProt P54764). The conditions noted are these: at 1 µM.
The target is the same in experiment [3]. The following applies: at 10 µM.
Experiment [4] concerns the target Ephrin type-A receptor 5 (Homo sapiens) (UniProt P54756). The conditions noted are these: at 1 µM.
Experiment [5] shares this target. The conditions noted are these: at 10 µM.
In experiment [6] the target is Ephrin type-A receptor 7 (Homo sapiens) (UniProt Q15375). The conditions noted are these: at 1 µM.
Sequence of Ephrin type-A receptor 7 (Homo sapiens) (Q15375 28-998 limits assumed): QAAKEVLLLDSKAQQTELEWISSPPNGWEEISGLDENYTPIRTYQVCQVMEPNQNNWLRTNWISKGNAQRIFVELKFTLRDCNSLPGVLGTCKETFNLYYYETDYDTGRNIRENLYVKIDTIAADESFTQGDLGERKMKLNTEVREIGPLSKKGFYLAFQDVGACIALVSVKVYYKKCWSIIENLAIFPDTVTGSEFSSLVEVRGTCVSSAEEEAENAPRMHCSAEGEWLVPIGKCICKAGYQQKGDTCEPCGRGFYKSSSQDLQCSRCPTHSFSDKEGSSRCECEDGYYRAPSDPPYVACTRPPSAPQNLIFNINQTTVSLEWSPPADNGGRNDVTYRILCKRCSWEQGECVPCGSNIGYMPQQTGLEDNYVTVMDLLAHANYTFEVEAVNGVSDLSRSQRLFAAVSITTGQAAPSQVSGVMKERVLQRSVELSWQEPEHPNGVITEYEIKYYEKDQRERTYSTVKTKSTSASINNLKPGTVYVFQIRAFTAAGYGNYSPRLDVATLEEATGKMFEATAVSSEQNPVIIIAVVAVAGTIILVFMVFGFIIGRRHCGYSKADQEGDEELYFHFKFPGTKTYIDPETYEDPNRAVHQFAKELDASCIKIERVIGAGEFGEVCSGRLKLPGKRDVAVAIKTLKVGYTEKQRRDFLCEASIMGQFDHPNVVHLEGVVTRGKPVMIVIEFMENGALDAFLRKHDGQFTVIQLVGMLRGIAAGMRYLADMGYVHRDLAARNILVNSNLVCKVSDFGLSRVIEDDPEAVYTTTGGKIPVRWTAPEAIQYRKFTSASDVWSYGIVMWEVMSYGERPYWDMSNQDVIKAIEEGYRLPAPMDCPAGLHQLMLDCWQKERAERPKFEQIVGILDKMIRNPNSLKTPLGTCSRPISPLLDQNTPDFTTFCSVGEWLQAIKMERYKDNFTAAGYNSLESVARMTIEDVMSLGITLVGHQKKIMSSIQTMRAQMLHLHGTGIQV
The target is the same in experiment [7]. The conditions noted are these: at 10 µM.
Experiment [8] addresses T2, Ephrin type-A receptor 8 (Homo sapiens) (UniProt P29322).
T2 sequence (whole entry): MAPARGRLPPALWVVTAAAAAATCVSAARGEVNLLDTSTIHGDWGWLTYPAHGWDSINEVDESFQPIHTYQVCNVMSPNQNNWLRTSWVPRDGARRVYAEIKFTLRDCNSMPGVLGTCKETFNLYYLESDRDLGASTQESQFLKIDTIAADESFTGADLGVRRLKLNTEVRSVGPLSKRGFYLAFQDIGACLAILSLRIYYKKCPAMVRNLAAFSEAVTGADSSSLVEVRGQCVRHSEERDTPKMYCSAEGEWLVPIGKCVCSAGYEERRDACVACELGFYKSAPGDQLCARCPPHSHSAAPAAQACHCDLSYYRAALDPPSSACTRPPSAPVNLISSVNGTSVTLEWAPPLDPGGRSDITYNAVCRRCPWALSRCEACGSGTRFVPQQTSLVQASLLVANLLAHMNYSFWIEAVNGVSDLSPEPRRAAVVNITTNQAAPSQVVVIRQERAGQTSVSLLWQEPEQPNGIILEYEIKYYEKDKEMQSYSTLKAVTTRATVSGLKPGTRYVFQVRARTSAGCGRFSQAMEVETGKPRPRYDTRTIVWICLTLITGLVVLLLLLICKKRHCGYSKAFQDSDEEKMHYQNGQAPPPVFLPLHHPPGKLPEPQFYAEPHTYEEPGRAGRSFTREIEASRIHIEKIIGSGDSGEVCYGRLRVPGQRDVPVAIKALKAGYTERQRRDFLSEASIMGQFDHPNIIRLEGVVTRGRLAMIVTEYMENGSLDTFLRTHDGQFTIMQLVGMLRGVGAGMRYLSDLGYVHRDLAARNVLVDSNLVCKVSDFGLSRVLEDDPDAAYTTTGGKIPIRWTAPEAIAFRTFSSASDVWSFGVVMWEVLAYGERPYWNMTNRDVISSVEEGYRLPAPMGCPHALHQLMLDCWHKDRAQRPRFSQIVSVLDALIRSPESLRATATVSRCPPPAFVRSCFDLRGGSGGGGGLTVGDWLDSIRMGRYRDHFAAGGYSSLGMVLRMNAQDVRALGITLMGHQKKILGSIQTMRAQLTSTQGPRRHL
The following applies: at 1 µM.

The target of experiment [9] is T2, Ephrin type-A receptor 8 (Homo sapiens). The conditions noted are these: at 10 µM.
Experiment [10] deals with T3, Ephrin type-B receptor 1 (Homo sapiens) (UniProt P54762).
T3 sequence (whole entry): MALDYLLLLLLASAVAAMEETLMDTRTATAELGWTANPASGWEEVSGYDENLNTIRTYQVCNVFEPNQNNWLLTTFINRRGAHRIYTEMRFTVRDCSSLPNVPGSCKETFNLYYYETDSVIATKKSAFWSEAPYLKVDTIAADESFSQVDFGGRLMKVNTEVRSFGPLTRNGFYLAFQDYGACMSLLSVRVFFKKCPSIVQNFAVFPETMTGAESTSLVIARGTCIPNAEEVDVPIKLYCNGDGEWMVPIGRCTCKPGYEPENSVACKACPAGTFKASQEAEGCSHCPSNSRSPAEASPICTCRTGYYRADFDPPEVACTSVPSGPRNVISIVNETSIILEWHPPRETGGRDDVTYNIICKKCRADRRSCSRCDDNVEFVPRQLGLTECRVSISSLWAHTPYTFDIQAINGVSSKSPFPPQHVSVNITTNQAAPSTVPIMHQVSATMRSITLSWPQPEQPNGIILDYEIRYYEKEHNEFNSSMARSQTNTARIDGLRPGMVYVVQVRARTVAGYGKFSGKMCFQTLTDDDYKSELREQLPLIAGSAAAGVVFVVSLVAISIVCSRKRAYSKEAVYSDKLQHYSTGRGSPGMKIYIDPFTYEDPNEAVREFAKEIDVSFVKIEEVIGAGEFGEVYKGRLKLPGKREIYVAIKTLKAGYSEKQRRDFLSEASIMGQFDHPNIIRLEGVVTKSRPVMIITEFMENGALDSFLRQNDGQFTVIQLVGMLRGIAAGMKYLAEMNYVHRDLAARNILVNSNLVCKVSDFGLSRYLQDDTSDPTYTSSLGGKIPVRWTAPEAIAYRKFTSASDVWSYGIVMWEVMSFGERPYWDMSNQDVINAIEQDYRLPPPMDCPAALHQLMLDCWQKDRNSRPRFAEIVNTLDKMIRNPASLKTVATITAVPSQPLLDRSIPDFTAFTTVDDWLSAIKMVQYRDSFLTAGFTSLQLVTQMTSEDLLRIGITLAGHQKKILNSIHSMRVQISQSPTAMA
The following applies: at 1 µM.

Sequence of Ephrin type-A receptor 4 (Homo sapiens) (P54764 whole entry): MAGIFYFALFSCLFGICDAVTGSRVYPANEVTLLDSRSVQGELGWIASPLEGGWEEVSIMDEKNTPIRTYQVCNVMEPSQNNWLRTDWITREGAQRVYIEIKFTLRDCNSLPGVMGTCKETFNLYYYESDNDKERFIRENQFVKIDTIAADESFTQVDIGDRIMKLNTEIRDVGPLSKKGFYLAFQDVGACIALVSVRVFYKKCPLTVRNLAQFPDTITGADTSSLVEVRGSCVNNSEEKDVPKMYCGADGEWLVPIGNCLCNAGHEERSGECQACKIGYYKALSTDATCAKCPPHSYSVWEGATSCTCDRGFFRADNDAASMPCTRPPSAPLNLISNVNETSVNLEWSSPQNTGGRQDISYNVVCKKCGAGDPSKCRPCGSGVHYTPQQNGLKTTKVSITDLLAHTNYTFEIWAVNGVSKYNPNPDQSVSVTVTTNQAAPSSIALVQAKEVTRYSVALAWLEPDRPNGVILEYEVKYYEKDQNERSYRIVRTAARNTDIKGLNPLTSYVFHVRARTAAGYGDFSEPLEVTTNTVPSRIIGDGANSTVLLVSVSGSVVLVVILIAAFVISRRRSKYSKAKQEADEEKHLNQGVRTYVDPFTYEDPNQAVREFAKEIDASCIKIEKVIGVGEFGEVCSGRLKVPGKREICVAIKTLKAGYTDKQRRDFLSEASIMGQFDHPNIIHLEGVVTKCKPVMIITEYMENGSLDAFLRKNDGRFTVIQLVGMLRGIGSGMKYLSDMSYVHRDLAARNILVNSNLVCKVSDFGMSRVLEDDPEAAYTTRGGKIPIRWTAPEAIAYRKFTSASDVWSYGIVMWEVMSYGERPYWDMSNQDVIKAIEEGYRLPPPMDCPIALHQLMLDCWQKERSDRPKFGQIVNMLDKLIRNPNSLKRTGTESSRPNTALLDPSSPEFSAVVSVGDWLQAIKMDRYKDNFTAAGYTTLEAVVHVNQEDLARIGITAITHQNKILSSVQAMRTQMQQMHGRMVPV
Sequence of Ephrin type-A receptor 5 (Homo sapiens) (P54756 whole entry): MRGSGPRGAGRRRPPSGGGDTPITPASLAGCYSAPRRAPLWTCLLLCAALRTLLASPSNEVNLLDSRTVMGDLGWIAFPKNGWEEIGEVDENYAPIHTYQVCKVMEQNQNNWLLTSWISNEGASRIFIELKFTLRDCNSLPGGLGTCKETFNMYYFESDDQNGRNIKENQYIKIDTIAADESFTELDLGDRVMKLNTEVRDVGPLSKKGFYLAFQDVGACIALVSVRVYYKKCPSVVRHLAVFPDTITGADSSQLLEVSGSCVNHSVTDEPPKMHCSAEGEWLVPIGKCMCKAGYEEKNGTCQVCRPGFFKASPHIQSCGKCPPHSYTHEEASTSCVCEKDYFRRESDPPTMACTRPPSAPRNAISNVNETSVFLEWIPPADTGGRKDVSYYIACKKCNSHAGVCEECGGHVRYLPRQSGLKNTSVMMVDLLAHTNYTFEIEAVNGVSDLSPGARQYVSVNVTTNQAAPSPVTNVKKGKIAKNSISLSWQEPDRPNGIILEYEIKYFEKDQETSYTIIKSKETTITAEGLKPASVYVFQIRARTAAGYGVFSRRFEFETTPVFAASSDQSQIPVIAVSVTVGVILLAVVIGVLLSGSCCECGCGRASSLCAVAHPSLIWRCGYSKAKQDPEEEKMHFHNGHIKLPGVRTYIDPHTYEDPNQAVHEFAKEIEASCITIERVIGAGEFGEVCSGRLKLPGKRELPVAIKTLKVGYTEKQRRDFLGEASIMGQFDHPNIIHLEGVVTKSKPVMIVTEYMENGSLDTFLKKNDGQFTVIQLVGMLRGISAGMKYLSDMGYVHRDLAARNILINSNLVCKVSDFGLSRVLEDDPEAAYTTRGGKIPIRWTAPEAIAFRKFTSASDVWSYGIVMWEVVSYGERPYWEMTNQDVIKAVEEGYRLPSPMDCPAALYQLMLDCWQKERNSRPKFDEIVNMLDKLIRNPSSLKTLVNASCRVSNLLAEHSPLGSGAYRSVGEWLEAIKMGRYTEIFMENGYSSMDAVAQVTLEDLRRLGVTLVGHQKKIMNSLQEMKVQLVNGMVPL

For `COc1ccc(S(=O)(=O)N(CCO)c2ccccc2CN(C)C/C=C/c2ccc(Cl)cc2)cc1`, the residual activity in [1] stood at 83%; in experiment [2], 103%; in [3] it was 97%; in experiment [4], 124%; in experiment [5] it was 112%; in [6], 96%. The residual activity in experiment [7] turned out to be 96%; in experiment [8] it was 98%; in [9] it was 88%; in experiment [10], 103%.

As a reminder, the residual activity is the signal under treatment as a percentage of the control signal.
